From PubChem BioAssay (EPA / NIEHS)
Inconclusive results are not listed. The source made the active and inactive calls. Rule for the calls: active = hit-call score of the fitted dose curve at least 0.9, where 1 is the maximum; inconclusive = response in the unintended direction; inactive = score below 0.9.

The molecules below were run against human RAR-related Orphan Receptor beta (RORb), RORB (gene 6096) (UniProt Q92753) (assay: ATG_RORb_TRANS: Attagene TRANS-FACTORIAL HepG2 Assay for human RAR-related Orphan Receptor beta (RORb) (AID 2283010)).
Outline: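 Transfect HepG2 with multiple GAL4-UAS reporter transcription units; dose chemicals for 24 h; isolate RNA, reverse-transcribe and PCR-amplify reporter sequences; label, digest and resolve fragments by capillary electrophoresis; fit increases relative to DMSO.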

Sequence of human RAR-related Orphan Receptor beta (RORb), RORB (gene 6096) (Q92753 whole entry, looked up, the tested form may be a part): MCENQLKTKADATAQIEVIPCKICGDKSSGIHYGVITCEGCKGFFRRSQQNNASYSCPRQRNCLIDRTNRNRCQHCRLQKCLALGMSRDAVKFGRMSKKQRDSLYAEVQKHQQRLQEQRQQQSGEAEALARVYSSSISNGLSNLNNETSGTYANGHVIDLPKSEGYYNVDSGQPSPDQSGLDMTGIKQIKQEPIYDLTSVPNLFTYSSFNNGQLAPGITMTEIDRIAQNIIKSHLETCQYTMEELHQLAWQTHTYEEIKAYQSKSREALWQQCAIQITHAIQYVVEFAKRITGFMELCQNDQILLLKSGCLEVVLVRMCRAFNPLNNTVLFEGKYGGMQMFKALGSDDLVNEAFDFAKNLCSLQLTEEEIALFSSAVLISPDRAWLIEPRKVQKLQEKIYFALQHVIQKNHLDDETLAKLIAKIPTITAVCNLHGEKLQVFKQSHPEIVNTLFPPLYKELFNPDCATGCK

Row | SMILES | outcome
1 | OCC(F)(F)C(F)(F)C(F)(F)C(F)F | inactive
2 | Cc1ccc(S(=O)(=O)NCl)cc1 | inactive
3 | CC/C=C\CCOC(=O)c1ccccc1 | inactive
4 | CCN(Cc1cccc(S(=O)(=O)O)c1)c1ccc(C(=C2C=CC(=[N+](CC)Cc3cccc(S(=O)(=O)O)c3)C=C2)c2ccc(O)cc2S(=O)(=O)[O-])cc1 | inactive
5 | Oc1ccc(Nc2ccccc2)cc1 | inactive
6 | Nc1cc(Cl)c(N)c(Cl)c1 | inactive
7 | CC(C)OC(=O)c1ccccc1C(=O)OC(C)C | inactive
8 | Cc1cccc(N(C)C)c1 | inactive
9 | O=C(O)C(F)(F)C(F)(F)OC(F)(F)F | inactive
10 | CCCCCCOC(=O)c1ccccc1O | inactive
11 | O=S(=O)(O)C(F)(F)C(F)(F)C(F)(F)C(F)(F)C(F)(F)C(F)(F)C(F)(F)F | inactive
12 | O=C(O)C(F)(F)C(F)(F)C(F)(F)C(F)(F)F | inactive
13 | O=C(O)C(F)(F)C(F)(F)C(F)(F)F | inactive
14 | C1COCCN1 | inactive
15 | C=CC(F)(F)C(F)(F)C(F)(F)C(F)(F)C(F)(F)C(F)(F)C(F)(F)C(F)(F)C=C | inactive
16 | CC(=O)Nc1ccc(N=Nc2cc(C)ccc2O)cc1 | inactive
17 | CC(C)(C)c1ccc(OC2CCCCC2O)cc1 (centres undefined) | inactive

Row | SMILES | outcome
18 | N=C(N)C(F)(F)C(F)(F)C(F)(F)C(F)(F)C(F)(F)C(F)(F)C(F)(F)F | inactive
19 | O=C(O)C(F)(F)C(F)(F)C(F)(F)C(F)(F)C(F)(F)C(F)(F)C(F)(F)C(F)(F)Cl | inactive
20 | COC(OC(C)=O)c1ccccc1 (centres undefined) | inactive
21 | O=P(O)(O)OCCC(F)(F)C(F)(F)C(F)(F)C(F)(F)C(F)(F)C(F)(F)F | inactive
22 | CCCCCCCOC(=O)c1ccccc1C(=O)OCCCCCCC | inactive
23 | Cc1cc(C)cc(O)c1 | inactive
24 | [Co] | inactive
25 | CCCCCCCCCCCCCCCC[N+](C)(C)Cc1ccccc1 | inactive
26 | FC(F)(F)C(F)(F)C(F)(F)CI | inactive
27 | O=C(O)C(F)(F)C(F)(F)C(F)(F)C(F)(F)C(F)(F)C(F)(F)C(F)(F)C(F)(F)C(F)(F)C(F)(F)C(F)(F)C(F)(F)C(F)(F)F | inactive
28 | O=C(O)C(F)(F)C(F)(F)C(F)(F)C(F)(F)C(F)(F)C(F)(F)C(F)(F)C(F)(F)C(F)(F)C(F)(F)C(F)(F)C(F)(F)F | inactive
29 | CC(C)(C)C(=O)CC(=O)C(F)(F)C(F)(F)C(F)(F)F | inactive
30 | FC(F)(F)C(F)(F)C(F)(F)C(F)(F)C(F)(F)C(F)(F)CC1CO1 (centres undefined) | inactive
31 | O=C(O)C(F)(F)C(F)(F)C(F)(F)C(F)(F)C(F)(F)C(F)(F)C(F)(F)C(F)(F)C(F)(F)C(F)F | inactive
32 | O=C(O)C(F)(OC(F)(F)C(F)(OC(F)(F)C(F)(OC(F)(F)C(F)(F)C(F)(F)F)C(F)(F)F)C(F)(F)F)C(F)(F)F (centres undefined) | inactive
33 | c1ccc(-c2ccccc2-c2ccccc2)cc1 | inactive
34 | FC(F)(F)C(F)(F)C(F)(F)C(F)(F)C(F)(F)CCI | inactive
